The panel holds about 83,000 compounds, 20% with a hit somewhere; the sample as a whole holds those more often.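 The endpoint reported here, percent growth, reads 100 for growth as untreated, 0 for no net growth and -100 for all cells dead.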 Unmarked numbers belong to inactive results. The source made the active and inactive calls. Rule for the calls: active = growth percent below 10; inactive = the rest.
Assays:
Assay in all cases: NCI-60 one-dose screen, 48 h (100 = growth as untreated, 0 = no growth, -100 = all killed)
Details in all cases: 10 µM unless noted
[1] = test system: NCI-H23 lung
[2] = test system: NCI-H226 lung
[3] = test system: NCI-H322M lung
[4] = test system: HOP-62 NSCLC
[5] = test system: NCI-H460 lung
[6] = test system: HOP-92 NSCLC
[7] = test system: NCI-H522 lung
[8] = test system: A549/ATCC NSCLC
[9] = test system: 786-0 renal
[10] = test system: COLO 205 colon

Row | SMILES | growth [1] | growth [2] | growth [3] | growth [4] | growth [5] | growth [6] | growth [7] | growth [8] | growth [9] | growth [10]
1 | CS(CCCCN=C=S)=NC(=O)c1c(F)c(F)c(F)c(F)c1F (stereo not given) | 80.6% | 99.6% | 85.6% | 109% | 65.5% | 80.8% | 20.6% | 79.6% | 94.3% | 61.4%
2 | COc1ccccc1/C=C(/C(=O)c1ccccc1)c1ccccc1 | 95.4% | 107% | 115% | 114% | 93.6% | 75.7% | 106% | 97.4% | 103% | 122%
3 | CSc1ncnc2c1ncn2C1CCCO1 (stereo not given) | 96.1% | 90.1% | 90.9% | 99.7% | 105% | 141% | 121% | 106% | 104% | 119%
4 | CN(C)CC(=O)Nc1ccc(Cn2nnc3c2C(=O)c2nnn(Cc4ccc(NC(=O)CN(C)C)cc4)c2C3=O)cc1 | -31.7% (active) | -56.2% (active) | -52.6% (active) | -67.4% (active) | -3.43% (active) | -53.8% (active) | -67% (active) | -59.8% (active) | -76.4% (active) | -80.4% (active)
5 | Cc1ccc(S(=O)(=O)n2cc(-c3csc(-c4cn(C)c5ncccc45)n3)c3ccccc32)cc1 | 68.1% | 77.6% | 79.5% | 51.8% | 30.3% | 35.8% | 45.6% | 41.5% | 77.9% | 43.6%
6 | N#Cc1ccc(NC(=O)Nc2ccc(Cc3ccc(NC(=O)Nc4ccc(C#N)cc4)cc3)cc2)cc1 | -4.62% (active) | 37.7% | 63.3% | 50.2% | 17.2% | 46.8% | 28.2% | 41.3% | 49.3% | 29.5%
7 | Clc1nc(Cl)c2c3c(sc2n1)CCCC3 | 32.5% | 3.63% (active) | 90.2% | 91.4% | 109% | 103% | 7.65% (active) | 120% | 96.1% | 5.1% (active)
8 | Cl/C(=N\Nc1ccccc1)c1ccccc1 | 91.4% | 91% | 75.4% | 96% | 106% | 97.9% | 72.8% | 85.4% | 102% | 98.4%
9 | O=C(O)c1cccc2c1-c1ccccc1C2=O | 98.4% | 91.6% | 83.9% | 95.3% | 105% | 80.8% | 88.2% | 101% | 102% | 99.8%
10 | O=C1c2cc3c(cc2-c2c1c1cc(F)c(F)cc1c(=O)n2C[C@H](O)CO)OCO3 | -30.4% (active) | -74.1% (active) | -3.54% (active) | -35.2% (active) | 1.39% (active) | 9.43% (active) | -3.34% (active) | -57.8% (active) | -20.8% (active) | -17.9% (active)
11 | O=C([C@@H](COCc1ccccc1)N1C(=O)[C@@H](N2C(=O)OC[C@@H]2c2ccccc2)[C@H]1/C=C/c1ccccc1)N1CCC(CCN2CCCCC2)CC1 | 87% | 93.8% | 83.2% | 77.8% | 94.2% | 76.1% | 57.1% | 75.4% | 83.3% | 65.1%
12 | COc1ccc(-c2c3c(nc4n[nH]c(-c5ccc(Cl)cc5)c24)-c2ccccc2C(=O)C3=O)cc1 | -53% (active) | 42.3% | 84% | 29.1% | -12.9% (active) | 9.32% (active) | -59.7% (active) | 35.9% | 7.58% (active) | 70.6%

Source: PubChem BioAssay (NCI)
